Results on one sequence are retold here after patent US20210230599, “STEM-LOOP COMPOSITIONS AND METHODS FOR INHIBITING INTERLEUKIN-8” (VITRISA THERAPEUTICS, INC., published 2021).

For this experiment, the target named is Interleukin-8 (IL8, CXCL8), C-terminal His-tagged (Homo sapiens, UniProt P10145 SEQ:1-72). Nature of the experiment: competition; competition TR-FRET; L1 deleted, described as complete loss. Particulars: tags: C-terminal 6xHis (Sino Biological); ssRNA; 2'-F G, 2'-OMe A/C/U, 5' C6NH2, 3' idT. On the procedure: To better understand the sequence requirements and to confirm the stem structures of members of the Aptamer 3 family as determined from sequence covariation analysis from both the primary and secondary (degenerate) selections, a series of variants which included mutations and deletions to the predicted stems were synthesized and screened (Table 24). Activity of each of these variants were tested using a time resolved competition TR-FRET assay in which the labeled parent Aptamer 3 was competed with increasing concentrations of unlabeled variants for binding to IL8 (FIG. 14). Briefly, 2-fold dilutions of thermally equilibrated aptamers were made in TR-FRET Buffer (50 mM MOPS, pH 7.4, 125 mM NaCl, 5 mM KCl, 50 μM CHAPS, 0.1 mg/mL BSA, 1 mM CaCl₂, and 1 mM MgCl₂). 5 μL of aptamer or control solution was added to 5 μl mix of 10 nM C-terminal His-tagged-IL8, 60 nM ALEXA FLUOR® 647-labeled Aptamer, and 5 nM anti-His-Eu (Perkin Elmer) in a black wall low volume 384 well plate (Greiner). […] The plate was read on a Biotek CYTATION™ 5 plate reader. […]
To confirm the importance of this residue, molecules were made and tested in which either loop L1 was deleted entirely (Aptamer 40) or was mutated to 5′-U-3′(Aptamer 41). In both cases, there was a complete loss of activity (>10-fold) as determined by competition TR-FRET assay (Table 25 and FIG. 15).
Sequence GAUGCGGUAGAUUACGGGUAGAGUGACCGCAUC had a binding signal above 10 fold worse than Aptamer 3.
